This is a sample that favours compounds with a hit; in the whole collection about 6.1% have one here.
D1 antagonist: antagonists of human D1 dopamine receptor; P21728; HEK293 TREx D1 cells, calcium flux, dopamine EC80; active compounds read low; activity change, negative = inhibition, % at 10 µM; 3.2% of 360,000 active; AID 504652; in the data active = activity change below about -30%; note: % is set by controls: 0 for no effect and ±100 for the full control effect
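Tetracycline-induced HEK293 Trex D1 cells, force-coupled to calcium, dye-loaded; compounds added and read 180 s, then EC80 dopamine added and calcium flux tracked kinetically another 180 s.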
DRD3 antagonist: D3 dopamine receptor (human) antagonism; D3R cells, DiscoveRx beta-arrestin luminescence, antagonist mode; active compounds read low; max response, negative = inhibition, %; 2.5% of 360,000 active; AID 652054; in the data active = max response below about -50%; inconclusive = no clear call, values can overlap the other calls; note: % is set by controls: 0 for no effect and ±100 for the full control effect
Target sequence (P35462 whole entry, looked up): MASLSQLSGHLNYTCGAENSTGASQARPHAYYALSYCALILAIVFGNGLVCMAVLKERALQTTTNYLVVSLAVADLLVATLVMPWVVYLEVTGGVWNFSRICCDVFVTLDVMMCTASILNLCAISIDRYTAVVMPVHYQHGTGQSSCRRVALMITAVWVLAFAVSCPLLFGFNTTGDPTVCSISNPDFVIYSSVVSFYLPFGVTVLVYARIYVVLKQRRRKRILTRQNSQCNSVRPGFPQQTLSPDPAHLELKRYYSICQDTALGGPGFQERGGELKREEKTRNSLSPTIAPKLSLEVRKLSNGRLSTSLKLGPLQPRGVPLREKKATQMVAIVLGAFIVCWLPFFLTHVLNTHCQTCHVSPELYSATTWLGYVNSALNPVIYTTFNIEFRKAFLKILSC
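Cells plated overnight at 1500 cells/well, then exposed to library compounds with dopamine controls for 90 minutes at 37 degrees C. DiscoveRx reagent added for 30–60 minutes at room temperature; luminescence read, quantitative HTS format.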
D3 ag: activates the human D3 dopamine receptor | P35462 | D3R DiscoveRx beta-arrestin cells, luminescence, 90 min | max activation, % | 0.58% of 410,000 active | AID 652048; in the data active = max activation above about 30%; note: 0% is about no effect
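Cells at 1500/well, incubated overnight, then treated with pinned compounds (dopamine as control) for 90 min at 37 degrees C. DiscoveRx reagent added for 30 - 60 minutes at room temperature; luminescence read.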
D1 potentiator: enhances dopamine response at the human D1 receptor; P21728; HEK293 TREx D1 cells, calcium flux, dopamine EC20 potentiation; potentiation, % at 10 µM; 0.036% of 360,000 active; AID 504651; in the data active = potentiation above about 30%; note: 0% is about no effect
D1 agonist: activates the human D1 dopamine receptor; 1% of 360,000 active; P21728; activation, % at 2 µM; AID 504660; HEK293 T-REx D1 cells, calcium flux, agonist mode; in the data active = activation above about 30%; note: 0% is about no effect
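Agonism was scored from calcium flux recorded over 180 s (1 read/s) after pintool compound addition, following a 10-cycle baseline. Cells were inducible force-coupled HEK293 TREx D1, plated overnight at 30 C and loaded with no-wash calcium dye.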
Active calls of the source: *; u = inconclusive; x = no result given; ! = not confirmed by another sample.

SMILES	D1 antagonist	DRD3 antagonist	D3 ag	D1 potentiator	D1 agonist
CCN(CC)C(=O)Cn1cc(C(=O)C(=O)N(CC)C2CCCCC2)c2ccccc21	0	19	3	-6	1
O=C(Nc1nc2ccccc2[nH]1)c1ccc(Br)o1	1	-12	7	1	0
COc1cccc(C(=O)Nc2ccc3[nH]ncc3c2)c1	-34*	28	1	-8	-2
COc1ccc2cc1Oc1ccc(cc1)C[C@H]1c3c(cc4c(c3Oc3cc5c(cc3OC)CCN(C)[C@@H]5C2)OCO4)CCN1C	-37*	0	-8	-4	3
Clc1ccc(C2NCCc3sccc32)cc1 (centres undefined)	-7	-24	-13	2	7
CCOC(=O)C1=C(C)NC(C)=C(C(=O)OCC)C1C(=O)O	1	13	7	-7	1
CN(c1ccc(C(=O)Nc2cccnc2)cc1)S(=O)(=O)c1ccc(Cl)cc1	-41*	-7	3	-2	15
CS(=O)(=O)N1CCC(C(=O)NCc2ccc3c(c2)OCO3)CC1	-35*	2	-4	1	1
COc1ccc(CNC(=O)C2CC(O)CN2C(=O)Nc2ccccc2)cc1 (centres undefined)	15	-30	0	0	0
O=C(O)c1ccccc1C1c2ccccc2Oc2ccccc21	x	-72*	-20	x	x
COc1ccc(Cl)cc1NC(=S)NCCC(c1ccccc1)c1ccccc1	-17	-65*	-21	-4	4
CC(=O)Cc1nsc(NC(=O)c2ccc(COc3ccccc3C)o2)n1	-26	-9	2	-9	4
Cc1ccc(-n2ncc3c(N4CCN(c5ccc(F)cc5)CC4)ncnc32)cc1	1	x	8	-1	1
COc1ccc(-n2c(SCCC(C)C)nc3sc4c(c3c2=O)CC(C(C)C)OC4)cc1 (centres undefined)	-9	x	-5	-2	3
O=C(CSc1nnc(CNC(=O)c2ccccc2F)o1)NC1CCCCC1	11	3	-3	-2	2
CCCCCCCC[N+](C)(C)CCCCCCCC	x	x	7	x	x
CN1CC=C2C(C#N)=C(N)C(C#N)(C#N)[C@H](c3ccoc3)[C@H]2C1	-4	-16	-3	-3	10
O=C(NCC1CCN(Cc2cccc(Cl)c2)CC1)Nc1ccccc1Cl	8	u	-25	-2	8
O=C(NCCN1CCN(c2ccccc2)CC1)C1CCN(S(=O)(=O)c2cccc3nsnc23)CC1	-17	-16	94*	0	0
COc1ccc(C(=O)Nc2ccc(-c3cc(C(F)(F)F)nn3-c3ccccc3)cc2)cc1OC	-12	x	59*	1	8
CC1C(=O)C(C)C(c2ccc(Cl)cc2)NC1c1ccc(Cl)cc1 (centres undefined)	x	-61*	-6	x	x
Cc1cc(C)n(S(=O)(=O)c2ccc(C)c(C)c2)n1	13	6	-9	2	3
O=S1(=O)N[C@@H](Cc2ccccc2)COc2cc(N3CCN(Cc4ccccc4F)CC3)ccc21	x	-2	-3	x	x
O=C1CCCc2c1[nH]c1ccc(CN3CCCCC3)cc21	-4	-54*	-78	-10	2
CCN(CC)C(=S)SCC(=O)Nc1ncc2c(n1)CCCC2=O	-33*	-4	-5	0	0
SMILES	D1 antagonist	DRD3 antagonist	D3 ag	D1 potentiator	D1 agonist
Cc1c(NC(=O)CN2C(=O)c3ccccc3S2(=O)=O)c(=O)n(-c2ccccc2)n1C	7	-55*	9	6	2
C=C(CN(C)C)C(=O)c1cc(OC)c(OC)cc1OC	x	u	-13	x	x
Cc1cc(/C=C2\NC(=S)N(C)C2=O)ccc1N1CCCC1	-45*	15	0	7	331*
O=C(CN1CCCCCC1)Nc1cccc([N+](=O)[O-])c1	25	-83*	-7	-2	1
COc1ccc(CNC(=O)CN(C)S(=O)(=O)c2ccc3c(c2)OCCO3)cc1OC	-9	3	-3	-5	-1
CCOC(=O)CS(=O)(=O)c1nc(-c2ccccc2)cc(C(F)(F)F)n1	-11	-69*	-28	-4	1
Cc1[nH]c2ccccc2c1/C=N/NC(=O)c1cccc(F)c1	-66*	u	-11	-2	1
CC1CC(C)CN(CCCNC(=O)c2ccc3c(c2)N(Cc2ccccc2)C(=O)c2ccccc2S3=O)C1 (centres undefined)	3	-72*	-20	-6	80*
CN(NC(=O)Nc1ccc(Cl)cc1)c1c(Cl)c(Cl)nn1C	-40*	1	11	-3	10
Cc1[nH]c2ccccc2c1C(C#N)(C#N)C1C(=O)c2ccccc2C1=O	-25	-89*	-20	-8	6
CCOC(=O)c1ccc(NC(=O)c2nc[nH]c2C(=O)NC)cc1	-8	24	49*	3	1
CC(C)C[C@@H](CNCC(=O)[C@H](CC(=O)O)NC(=O)c1[nH]cnc1C(=O)N[C@H](CN)CC(C)C)NC(=O)c1nc[nH]c1C(=O)N[C@@H](Cc1ccccc1)C(=O)O	x	-72*	-45	x	x
CCCOc1ccc(/C=C2\SC(N)=NC2=O)cc1OC	-42*	16	-1	-14	0
CCc1ccccc1N1CC(C(=O)Nc2cc(S(=O)(=O)N3CCCC3)ccc2Cl)CC1=O (centres undefined)	-29	14	9	-7	0
CN1CC2=Cc3ccccc3OC23Oc2ccccc2C=C3C1	-51*	-8	6	-16	13
Cc1cc(C)n(C(C)CC(=O)Nc2cccc(C#N)c2)n1 (centres undefined)	-5	x	-9	-6	0
COc1ccccc1N1CCN(C(c2ccccn2)c2nnnn2C2CCCCC2)CC1 (centres undefined)	12	-66*	1	-6	5
Cc1ccsc1/C=N/N=C/c1sccc1C	7	0	2	14	6
CCCCC1=CC2=CC(=O)C(C)(OC(=O)c3cnc4ccccc4n3)C(=O)C2=CO1 (centres undefined)	16	x	x	-5	4
COc1cccc(CNC(=O)CCc2c(C)nn(-c3ccc(N4CCCC4)nn3)c2C)c1	-40*	x	7	-6	0
O=C(O)c1cc(S(=O)(=O)N2CCN(C(c3ccccc3)c3ccccc3)CC2)ccc1Cl	-12	6	-11	-3	3
COc1cc(/C=N/O)ccc1Oc1ccc([N+](=O)[O-])cc1[N+](=O)[O-]	8	-7	-6	6	2
CCOc1ccc(C(=O)C(CN2CCOCC2)c2ccccc2)cc1 (centres undefined)	6	-7	-8	-8	0
COc1ccc(C)cc1Nc1n[n+](-c2ccccc2)c(-c2c(OC)ccc3ccccc23)s1	-91*	-15	-50	-13	46*
COc1ccc(CNc2ncnc3c2[nH]c2cc(OC)c(OC)cc23)cc1	10	-1	-8	-6	1
O/N=C(\c1ccc(Cl)cc1)c1cc2ccccc2o1	-16	23	8	-3	32*
O=C(CN1C(=O)C2C3CCC(C3)C2C1=O)N1CCN(Cc2ccccc2)CC1 (centres undefined)	7	-2	-9	-1	2
Cc1ccccc1OCC(O)Cn1c(=N)n(CCN2CCOCC2)c2ccccc21 (centres undefined)	-35*!	5	-3	-6	5

High-throughput results deposited in PubChem BioAssay by National Center for Advancing Translational Sciences (NCATS).
